For this assay, the target named is C-X-C chemokine receptor type 6 (Homo sapiens) (UniProt O00574). The assay can be described thus: CXCR6 receptor antagonists, confirmation, cell-based, single concentration, beta-arrestin, luminescence (AID 602409).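 Also: receptor stimulated with 10 nM CXCL16 agonist; beta-galactosidase fragment complementation upon beta-arrestin recruitment to receptor; plate controls were CXCL16 plus DMSO for no effect and DMSO without CXCL16 for full effect.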 The note with it: CHO-K1 CXCR6 PathHunter beta-arrestin, at 20 µM, stronger effect = higher value.

One molecule from PubChem BioAssay AID602409 (Sanford-Burnham Center for Chemical Genomics, 2012) can be followed below.

The other results are listed elsewhere or left out. Calls of active or inactive are those of the source.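 The calls were made as follows: active = mean inhibition over four retests above 40%; inactive = the rest.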

By inhibition is commonly meant the share of the control response that was lost under treatment.

Chain of C-X-C chemokine receptor type 6 (Homo sapiens) (O00574 whole entry, looked up, the tested form may be a part): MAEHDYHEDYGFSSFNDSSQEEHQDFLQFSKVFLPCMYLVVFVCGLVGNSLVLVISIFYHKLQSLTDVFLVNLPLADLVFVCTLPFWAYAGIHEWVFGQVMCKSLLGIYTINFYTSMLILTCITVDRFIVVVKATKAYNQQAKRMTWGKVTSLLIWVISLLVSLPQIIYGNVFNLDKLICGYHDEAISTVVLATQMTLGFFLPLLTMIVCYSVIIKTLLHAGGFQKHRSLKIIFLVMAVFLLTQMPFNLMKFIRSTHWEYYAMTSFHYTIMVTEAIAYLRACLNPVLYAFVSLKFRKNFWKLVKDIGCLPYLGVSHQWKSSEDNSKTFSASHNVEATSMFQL

For `CC(=O)OC1C2(CC3N4C(=O)C5(CO)SSC4(CC31O)C(=O)N5C)OC(C)C(C)(C)C2=O` (stereo unspecified), the inhibition is 68.1% (active).
